Screen size: about 1,400 compounds; about 140 (10%) were called active.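 Rule for the calls: active = Half-maximal inhibitory dose from the fit at or below ten times the top valid tested dose; inconclusive = Invalid fit, or flat curve showing 30 to 70% inhibition; inactive = the rest.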 Not all results are given here. Entries with a potency or affinity are not part of this list.
Target: Lysine-specific demethylase 4C (Homo sapiens) (UniProt Q9H3R0)
Experiment: GASC-1 (JMJD2C) histone demethylase inhibitors, dose response, biochemical, DELFIA europium, cherry-picked samples (AID 488835);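 note: signal is the H3K9me2 demethylation product detected by a dimethyl-specific antibody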
Conditions: GST-JMJD2C(1-420), H3K9me3 demethylation; series mostly up to 6 µM; activity change, negative = inhibition: at the top concentration

Sequence of Lysine-specific demethylase 4C (Homo sapiens) (Q9H3R0 1-420 limits assumed): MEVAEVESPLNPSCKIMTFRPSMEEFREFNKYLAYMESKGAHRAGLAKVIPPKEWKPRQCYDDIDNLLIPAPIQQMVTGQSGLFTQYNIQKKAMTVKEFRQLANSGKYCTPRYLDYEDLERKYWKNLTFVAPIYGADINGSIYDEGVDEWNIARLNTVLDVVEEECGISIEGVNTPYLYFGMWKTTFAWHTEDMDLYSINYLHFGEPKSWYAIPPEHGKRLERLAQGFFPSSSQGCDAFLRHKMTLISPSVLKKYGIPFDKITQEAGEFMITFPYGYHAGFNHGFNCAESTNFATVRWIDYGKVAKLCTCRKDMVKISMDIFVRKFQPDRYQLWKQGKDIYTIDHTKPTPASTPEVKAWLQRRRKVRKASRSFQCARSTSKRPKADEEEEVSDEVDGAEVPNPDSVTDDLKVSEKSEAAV

Activity change, negative = inhibition, inactive:
COC(=O)c1cc(OC)c(OC)cc1NC(=O)Cn1nnc(-c2ccccc2Cl)n1 4.22%
CC12CN3CC(C)(CN(C1)C3c1ccc3ccccc3c1O)C2=O (centres undefined) 10.4%
COc1ccc2c(C(=O)NCCCCO)c(-c3ccc(S(C)(=O)=O)cc3)sc2c1 3.4%
C#CC[N+]1(CC#Cc2ccc(C#CC[N+]3(CC#C)CCOCC3)cc2)CCOCC1 -11%
CSc1nc(N2CCN(C)CC2)c2c(c1C#N)CC(C)(C)OC2 -4.52%
Cc1ccc(NC(=O)CSc2ncccn2)c([N+](=O)[O-])c1 -0.734%
Nc1nnc(SC2CC(=O)N(c3ccccc3)C2=O)s1 (centres undefined) 1.05%
C=CCN(C(=O)Nc1ccccc1)C1CC(=O)N(c2ccc(OC)cc2)C1=O (centres undefined) -1.23%
Cc1nnc2c(N3CCN(C(=O)c4ccco4)CC3)nc3ccccc3n12 1.2%
Cc1c(C(=O)Nc2ccc3c(c2)OCO3)sc2ncn(CC(=O)N3CC(C)CC(C)C3)c(=O)c12 (centres undefined) 12.4%
O=C(Nc1nc2c(s1)C(=O)CCC2)c1ccccc1 4.86%
CCCN1C(=O)c2ccc(C(=O)Nc3cc(C)ccc3O)cc2C1=O 12.9%
C[C@H](CO)N1C[C@H](C)[C@@H](CN(C)S(=O)(=O)c2cn(C)cn2)Oc2ccc(NC(=O)C3CC3)cc2C1=O 5.52%
C[C@H](CO)N1C[C@H](C)[C@H](CN(C)S(=O)(=O)c2ccccc2)Oc2c(NS(C)(=O)=O)cccc2C1=O 1.69%
COC(=O)c1c(-c2cccs2)csc1NC(=O)CN1CCOCC1 4.05%
O=C(NCCCN1CCOCC1)c1cccc(S(=O)(=O)N2CCc3ccccc3C2)c1 7.38%
Cc1nc2ccccn2c1C(=O)NCCCN1CCOCC1 18%
Cc1ccc(S(=O)(=O)N2CCOCC2)cc1NC(=O)COC(=O)c1cc(=O)[nH]c2ccccc12 -7.07%
Cc1c(C(=O)NCc2cccs2)oc2ccccc12 4.33%
Cc1cc(NC(=O)COc2ncnc3sc(C)c(C)c23)no1 4.4%
Cn1c(SCC(=O)Nc2cc(S(=O)(=O)N3CCOCC3)ccc2N2CCOCC2)nnc1-c1ccncc1 -0.937%
Cc1ccccc1C(=O)OCCCN=C1NS(=O)(=O)c2ccccc21 8.73%
O=C(CCc1ccc(S(=O)(=O)NCc2ccccc2)cc1)NCc1ccc2c(c1)OCO2 -1.2%
Cc1noc(C)c1S(=O)(=O)N(C)C[C@H]1Oc2c(NC(=O)Nc3ccccc3)cccc2C(=O)N([C@H](C)CO)C[C@@H]1C 9%
O=C(NN=C1CCCCCCCCCCC1)c1cccc(S(=O)(=O)N2CCOCC2)c1 -5.34%
O=C(CC1NC(=O)NC1=O)Nc1ccccc1 (centres undefined) 0.477%
Cc1nnnn1/C(=C\c1ccccc1)C(=O)OCC(=O)NC(C)(C)C 4.63%
COc1ccc(S(=O)(=O)Nc2ccc3c(c2)C(=O)N([C@H](C)CO)C[C@H](C)[C@H](CN(C)Cc2ccc(C(=O)O)cc2)O3)cc1 8.66%
Cc1noc(C)c1NC(=O)N(C)C[C@H]1Oc2ccc(NC(=O)Cn3cnnn3)cc2C(=O)N([C@H](C)CO)C[C@@H]1C 4.99%
Oc1cc(O)cc(/C=C/c2ccc(O)c(O)c2)c1 -12.8%
CC(=O)OCC1OC(OC2C[C@]3(C)C(CC(O)C4C([C@](C)(CCC=C(C)C)OC5OC(CO)C(O)C(O)C5O)CC[C@]43C)[C@@]3(C)CCC(O)C(C)(C)C23)C(O[C@@H]2OC(C)C(O)C(O)C2O)C(O)C1O (some centres undefined) 5.45%
N=C1C(c2nc3ccccc3s2)=C(O)CN1Cc1ccccc1 -5.43%
CN(C(=O)c1ccccn1)c1nnc(-c2ccccn2)s1 4.97%
Nc1ccc2oc(-c3ccccn3)nc2c1 1.06%
O=C(N/N=C/c1nn(-c2ccccc2)cc1-c1ccccc1)c1ccncc1 0.372%
CCCC(=O)Nc1ccc(C(=O)NCC2CCCO2)cc1 (centres undefined) 3.13%
CS(=O)(=O)N(CCc1ccccc1)CC(=O)NCC1CCCO1 (centres undefined) 4.93%
Cc1cc(C)n(-c2nnc(C)n2/N=C/c2ccco2)n1 -0.704%
O=C(O)c1cc2cc(Cl)ccc2oc1=O -0.508%
O=C(CSc1nc2ccccc2c(=O)n1Cc1ccccc1)NCc1ccco1 -2.03%
CCOC(=O)Cn1c(=O)cnc2ccccc21 5.57%
O=[N+]([O-])c1ccccc1/C=C/C=N/n1c(-c2ccc(Cl)cc2)n[nH]c1=S -7.26%
CC(C)(C)n1ncc2c(=O)n(Cc3ccccc3Br)cnc21 -1.56%
CCN(CC)c1ccc(C(=O)OCC(=O)N2CCCC2)cc1 8.43%
O=C(OCC(=O)N1CCCC1)c1ccc(S(=O)(=O)Nc2ccccc2)cc1 -1.48%
C[C@H](CO)N1C[C@H](C)[C@@H](CN(C)C(=O)NC2CCCCC2)Oc2c(NC(=O)c3ccncc3)cccc2C1=O -0.139%
CCC(=O)N1c2ccc(S(=O)(=O)CCC(=O)NCCC3=CCCCC3)cc2CC1C (centres undefined) -5.61%
Brc1ccc(-c2csc(N3CCc4ccccc4C3)n2)cc1 -8.29%
O=C(N/N=C/c1ccc([N+](=O)[O-])o1)c1cn(-c2ccccc2)nc1-c1ccc(F)cc1 -0.632%
COc1ccc(-n2c(C)cc(/C=N/Nc3nnc(C)n3N)c2C)cc1 -7.05%
Cc1cccc(C)c1NC(=S)NN(Cc1ccccc1)c1ccccc1 9.61%
CCN(CC)CCCOc1ccc(C)cc1Br -1.23%
O=C(C1CCC1)N(CCc1ccccc1)Cc1nc2ccccc2c(=O)[nH]1 2.65%
O=C(Nc1ccc(Cl)cc1)N1CCN(c2ccccc2)CC1 5.66%
COc1ccc(NC(=S)N2CCC(C(=O)N3CCCCCC3)CC2)cc1 6.3%
COc1ccc(C(C(C(=O)c2ccco2)N2CCOCC2)N2CCOCC2)cc1 (centres undefined) 5.71%
CCN1C(=O)C(C(=O)Nc2ccc(OC)cc2)C2CC1(C)Oc1ccccc12 (centres undefined) 4.42%
COc1ccc(CC(=O)Nc2ccc(S(=O)(=O)N(C)C)cc2)cc1OC 2.27%
Cc1onc(-c2c(F)cccc2Cl)c1C(=O)N1CCN(S(C)(=O)=O)CC1 12.7%
N/C(=N\OC(=O)COc1cc(Cl)c(Cl)cc1Cl)c1ccncc1 -1.87%
CN(C)S(=O)(=O)c1cccc(NC(=S)NCc2ccc3c(c2)OCO3)c1 1.74%
C=CCNC(=S)Nc1ccc(N2CCOCC2)c(S(=O)(=O)Nc2ccccc2Cl)c1 3.98%
O=C(NCc1cccc(F)c1)C1CCN(S(=O)(=O)Cc2ccccc2)CC1 -2.41%
COc1ccc(S(=O)(=O)N2CCC(C(=O)N3CCc4ccccc4C3)CC2)cc1 4.71%
COc1ccc(C2CC(=O)C=C(NNS(=O)(=O)c3ccc(C)cc3)C2)cc1 (centres undefined) 0.334%
COCCn1nnnc1C(C(C)C)N1CCCC(C)C1 (centres undefined) -1.09%
COc1ccc(NS(=O)(=O)c2cccc(C(=O)OCC(=O)Nc3cc(C)on3)c2)cc1 2.59%
CCc1ccc(S(=O)(=O)Nc2nnc(N)s2)cc1 6.79%
O=C(NCCNc1ccc([N+](=O)[O-])cc1C(F)(F)F)c1ccccc1 5.47%
COC(=O)COc1ccc(S(=O)(=O)N2CCOCC2)cc1C 5.36%
COc1ccccc1C(c1nnnn1Cc1ccccc1)N1CCN(C2CCCC2)CC1 (centres undefined) -4.86%
C/C=C(\C)c1nnc(NC(=O)C(C)C)s1 9.8%
CCOC(=O)N1CCN(C(=S)NC(=O)c2ccc(F)cc2)CC1 -2.89%
COc1ccc(-c2nn(-c3ccccc3)cc2CNC(C)Cn2cncn2)c(F)c1 (centres undefined) -4.46%
CCOc1ccc(N2CC(C(=O)Nc3nnc(Cc4ccc(OC)cc4)s3)CC2=O)cc1 (centres undefined) 4.76%
CCCCN1CC[C@H]2C=CC[C@@H](C(=O)Nc3ccc(OC)cc3)[C@H]2C1=O 8.42%
O=S(=O)(Nc1ccccc1)c1ccc(NS(=O)(=O)c2c(F)cccc2F)cc1 -0.423%
C[C@H](CO)N1C[C@H](C)[C@@H](CN(C)C(=O)Nc2ccc(C(F)(F)F)cc2)Oc2c(NC(=O)Nc3ccc4c(c3)OCO4)cccc2C1=O 3.68%
COc1ccc(/C=N/Nc2ncnc(Cl)c2N)cc1OC -1.24%
COc1cc(/C=N/N2C(=O)C3C4c5ccccc5C(c5ccccc54)C3C2=O)ccc1O (centres undefined) -0.389%
COc1cc(/C=N/Nc2ccccc2)ccc1OC(=O)c1cccs1 -0.0417%
O=C(O)CCCC(=O)Nc1ccc(C(=O)NCc2cccnc2)cc1 3.5%
N#CCN1CCC(c2cc(-c3ccco3)n[nH]2)CC1 -1.55% [at 1.6 µM]
CS(=O)(=O)N(CC(=O)O)c1cc(Cl)cc(Cl)c1 -2.49%
COc1ccc(N2CCN(C(=O)CSc3nnc(-c4ccco4)n3C)CC2)cc1 4.94%
C[C@H](CO)N1C[C@H](C)[C@@H](CN(C)C(=O)Nc2ccccc2)Oc2c(NC(=O)c3ccncc3)cccc2C1=O 5.62%
Cc1cccc2sc(NNC(=O)c3cc(=O)c4ccccc4o3)nc12 -7.12%
CN1N=C(C(F)(F)F)CC1=O -2.45%
CSC1=NCCN1C(=O)c1cccc(C(F)(F)F)c1 -2.7%
Cn1c(=O)c(-c2ccccc2)nn2c3ccccc3nc12 7.46%
Cc1ccc(Nc2c(-c3ccccn3)nc3cc(C)ccn23)cc1 6.6%
CCOC(=O)N1CCC2(CC1)C(C#N)=C(N)OC1=C2C(=O)CC(C)(C)C1 4.68%
C[C@H](CO)N1C[C@H](C)[C@@H](CN(C)Cc2ccc(C(=O)O)cc2)Oc2c(NC(=O)c3ccncc3)cccc2C1=O 7.09%
O=C(O)Cn1cc(/C=C2/SC(=O)N(CC(=O)N3CCCCCC3)C2=O)c2ccccc21 2.27%
O=C(O)CCC(=O)Nc1nc2nc(-c3ccccc3)cc(-c3ccccc3)n2n1 0.643%
CCN(C[C@H]1N[C@@](C)(C(=O)OC)[C@H]2C(=O)N(Cc3ccccc3)C(=O)[C@@H]12)C(=O)Nc1ccc(F)cc1 -4.19%
Cc1cc(N2C(=O)C(=O)/C(=C(/O)c3ccc(F)cc3)C2c2cccc(Br)c2)no1 (centres undefined) 2.06%
COc1cccc(/C=C/C(=O)NCCc2ccc(OC)c(OC)c2)c1 -4.6%
CCc1ccc(-c2cc(C)no2)cc1S(=O)(=O)NCCc1ccc(OC)c(OC)c1 7.44%
